Data as given in PubChem BioAssay (Tox21).
Values joined by “and” are separate entries in the source; they are usually repeats but may differ in a detail not shown here. Identical values can stand only once. Inconclusive results are not listed. Entries that show only a call come without a potency. Active and inactive are the calls of the source. The call rests on the fitted dose curve; in most records, active means well fitted cell-killing curve with a large enough effect in the repeat runs; inconclusive means weak or mixed curves, or effect the other way; inactive means flat fitted curve, though single readings scatter.

Assay: qHTS RealTime-Glo MT Cell Viability Assay in HEK293 cells - 24 hour (AID 1224886); further: nearly all actives have a fitted effect of over 50% in size
Conditions: RealTime-Glo luminescence; series mostly up to 76.8 µM
Description: National Center for Advancing Translational Sciences [NCATS]
NIH Chemical Genomics Center [NCGC]
U.S. Environmental Protection Agency [EPA]
National Institutes of Environmental Health Sciences [NIEHS]
National Toxicology Program [NTP]
U.S. Food and Drug Administration [FDA]
Measure of cell viability is critical in the cell-base assay. Analysis of cell viability is necessary for the characterization of cell responses to cytotoxic drugs and environmental stress. A RealTime-Glo MT Cell Viability Assay to monitor cell viability in real time of continues cell culture during 40 hours of compound treatment was used to screen Tox21 10K library compounds in Hek293 cells. The RealTime-Glo MT Cell Viability Assay is a nonlytic, homogeneous, bioluminescent method to measure cell viability in real time using a simple, plate-based method. The assay involves adding NanoLuc luciferase and a cell-permeant prosubstrate to cells in culture. Viable cells reduce the proprietary prosubstrate to generate a substrate for NanoLuc luciferase. This substrate diffuses from cells into the surrounding culture medium, where it is rapidly used by the NanoLuc Enzyme to produce a luminescent signal. The signal correlates with the number of viable cells, making the assay well suited for cytotoxicity studies.
Tox21 Assay Protocol Summary:
The mixture of Hek293 cell suspension and reagents were dispensed at 600cells/6 ul/well in 1536-well tissue culture treated black solid bottom plates using a Multidrop dispenser. After the assay plates were incubated at a 37 C/5% CO2 incubator for 5 hours, 23 nL of compounds dissolved in DMSO, positive and negative controls was transferred to the assay plate by a pintool work station. The plates were incubated at 37 C for 40 hours. The luminescence intensity were measured at 0h, 8h, 16h, 24h, 32h and 40h time points using ViewLux plate reader during compound treatment.
Potency means the concentration at half of the fitted maximal effect.

Row | Compound | Potency
1 | C=CC(C)(CCC=C(C)C)OC(=O)c1ccccc1N (stereo not given) | inactive
2 | CC(C)(C)NCC(O)c1cc(Cl)c(N)c(C(F)(F)F)c1 (stereo not given) | inactive
3 | CC(C)(C)c1ccc(CCOc2ncnc3ccccc23)cc1 | inactive
4 | C[N+]1(CCC(C(N)=O)(c2ccccc2)c2ccccc2)CCCCC1 | inactive
5 | COC(=O)Cc1ccccc1 | inactive
6 | C[Si](Cn1cncn1)(c1ccc(F)cc1)c1ccc(F)cc1 | 25.4 µM (active) and 21.9 µM (active)
7 | C[N+]1(CCF)[C@@H]2CC[C@H]1CC(OC(=O)C(O)(c1ccccc1)c1ccccc1)C2 (stereo not given in full) | inactive
8 | CN1CC[C@]23c4c5ccc(O)c4O[C@H]2[C@@H](O)CC[C@H]3[C@H]1C5 | inactive
9 | CC(=O)OC(c1ccccc1)C(Cl)(Cl)Cl (stereo not given) | inactive
10 | CCOC(C(=O)OCCN(C)C)(c1ccccc1)c1ccccc1 | inactive
11 | O=S(=O)(Cl)Cl | inactive
12 | CCOP(=S)(S)OCC | inactive
13 | Oc1cccc(Cl)c1 | inactive
14 | CCCBr | inactive
15 | COc1cc(CC(C)N)c(OC)cc1Br (stereo not given) | inactive
16 | CC(C)(C)CC(C)(C)c1ccc(O)cc1 | inactive
17 | CC1(C)CC(=O)CC(C)(C)N1[O] | inactive
18 | NCCc1cc(O)c(O)cc1O | inactive
19 | CC(C)CCCCCCCOC(=O)c1ccccc1C(=O)OCCCCCCCC(C)C | inactive
20 | COc1ccccc1N1CCNCC1 | inactive

Row | Compound | Potency
21 | CC(C)(c1ccccc1)c1cc(-n2nc3ccccc3n2)c(O)c(C(C)(C)c2ccccc2)c1 | inactive
22 | c1ccc2c(c1)-c1cccc3cccc-2c13 | inactive
23 | COc1ccc2c(c1OC)C(=O)O[C@H]2[C@@H]1c2cc3c(cc2CCN1C)OCO3 | inactive
24 | Cc1ccccc1 | inactive
25 | Nc1ccccc1C(=O)OCCc1ccccc1 | 21.9 µM (active)
26 | OCCCl | inactive
27 | FC(Cl)(Cl)C(F)(Cl)Cl | inactive
28 | CCCSP(=S)(OCC)Oc1ccc(SC)cc1 (stereo not given) | inactive
29 | CC(C)CCON=O | inactive
30 | C=CC(=O)OCC | inactive
31 | CCOP(=O)(O)C(N)=O | inactive
32 | CC(C)OC(=O)Cc1ccccc1 | inactive
33 | O=C(O)C(F)(F)C(F)(F)C(F)(F)C(F)(F)C(F)(F)C(F)(F)C(F)(F)C(F)(F)F | inactive
34 | C=CC(=O)NC(C)(C)CC(C)=O | inactive
35 | Clc1ccccc1 | inactive
36 | CCCCC1C(=O)NC(=O)N(C2CCCCC2)C1=O (stereo not given) | inactive
37 | CCC(=O)O[C@@H]1C=C2CCC3C(CCC4(C)C3CC[C@@H]4OC(=O)CC)C2CC1 (stereo not given in full) | inactive
38 | O=C(N[C@H]1CN2CCC1CC2)c1ccc2c(c1)OCCO2 | inactive
39 | CN(C)C(=O)Nc1cccc(OC(=O)NC(C)(C)C)c1 | inactive
40 | CCCCCCCCCCCC[N+](C)(C)CCOc1ccccc1 | 11 µM (active) and 10.7 µM (active)
